Records with an inconclusive call do not appear. Activity calls are given as the source filed them. The calls were made as follows: active = hit-call score of the fitted dose curve at least 0.9, where 1 is the maximum; inconclusive = response in the unintended direction; inactive = score below 0.9.
Assay: CCTE_Shafer_MEA_dev_LDH: CCTE's Lactate Dehydrogenase Assay for Cytotoxicity in the Neural Network Formation Assay, Shafer Lab (AID 2284068);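 also: exposure for twelve days from plating with re-dosing on DIV 5 and 9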
Protocol: CCTE_Shafer_MEA_dev assay is conducted using Axion Biosystems 48 well microelectrode array (MEA) plates and Maestro recording system. Each well of the MEA plate contains a grid of 16 microelectrodes embedded in the culture surface. Electrically active cells, such as neurons, can be cultured over the electrodes, and electrical activity in these cells can be recorded extracellularly. The spontaneous firing of neurons is captured from each electrode on a microsecond timescale providing both temporally and spatially precise data. […] The CCTE_Shafer_MEA_dev assay uses primary cultures of rat cortical neurons. Recordings are made on days post-plating 5, 7, 9 and 12. As these cultures mature over time, neural networks develop functional activity and form cohesive networks in which electrical activity can be highly coordinated. CCTE_Shafer_MEA_dev_LDH is 1 of 19 assay components of the CCTE_Shafer_MEA_dev assay. It measures the lactate dehydrogenase enzyme activity using spectrophotometry.Data from the assay component CCTE_Shafer_MEA_dev_LDH was analyzed into 1 assay endpoint. This assay endpoint, CCTE_Shafer_MEA_dev_LDH, was analyzed in the positive analysis fitting direction relative to DMSO as the negative control and baseline of activity. Using a type of viability reporter, loss-of-signal activity can be used to understand cell viability.
On the day prior to culture, each well was coated thoroughly with 150 uL of 0.05% polyethyleneimine (PEI, Sigma Cat P3143) in 50 mM HEPES (Sigma Cat H7523) at a pH of 8. The plate was incubated at 37C for one hour. PEI was rinsed out with 500 uL of sterile water three times. Plates were stored at 4C until the day of culture. This culture was plated at a seeding density of 1.5 x 10^5 cells/well on a 48-well MEA plate, prepared as described above. Cells were administered via a 25 uL media/laminin ([…]; Sigma Cat L2020-1MG) drop directly onto the microelectrode array, as adding the cells with the laminin results in better attachment than pre-coating with laminin. After 2 hours, an additional 475 uL of cortical media was added and the cells returned to the incubator. Exposure starts at day 0 of plating and is continued over twelve days of network development until the experiment is terminated. Cells are fed with fresh medium on DIV 5 and 9, following the recordings on those days. The entire volume of media in the well is exchanged and any vehicle or compound treatment is renewed. Complete details are found in OP-NHEERL/ISTD/SBB/TJS/2015-03-r0 (available on request, email shafer.tim@epa.gov). Measurement of the electrical activity is non-invasive, and recordings can be made from the same plate over multiple different days of the culture. In cortical neurons, this allows for the measurement of extracellular action potentials over the period during which networks form in the MEA plate.

Row | SMILES | AC50 | outcome
1 | CCc1ccccc1 | 0.299 µM (active) | 
2 | F |  | inactive
3 | O=C1CC2(CCCC2)CC(=O)N1CCCCN1CCN(c2ncccn2)CC1 |  | inactive
4 | CC(CNC(=S)[S-])NC(=S)[S-].[Zn+2] (stereo not given) | 39.4 µM (active) | 
5 | CN(C)CCCn1cc(C2=C(c3c[nH]c4ccccc34)C(=O)NC2=O)c2ccccc21 | 7.97 µM (active) | 
6 | BrC1CC(Br)CC(Br)CC(Br)CC(Br)CC(Br)C1 (stereo not given) | 10.6 µM (active) | 
7 | c1ccc2c(c1)ccc1c3ccccc3ccc21 |  | inactive
8 | c1cc2c3c(c1)ccc1cccc(c13)C2 |  | inactive
9 | Brc1cc(Br)c(Oc2cc(Br)c(Br)cc2Br)cc1Br | 7.47 µM (active) | 
10 | [O]=[V]([OH])([OH])[OH] | 24.3 µM (active) | 
11 | C[C@@H]1CCO[C@H]2Cn3cc(C(=O)NCc4ccc(F)cc4F)c(=O)c(O)c3C(=O)N12 | 1.07 µM (active) | 
12 | C[C@@H]1CC[C@@H](C(C)(C)O)[C@H](O)C1 |  | inactive
13 | CCCCCC(C)(CC)C(=O)NC (stereo not given) | 50 µM (active) | 
14 | CCCCCC=C(C)C(CC)CCO (stereo not given) |  | inactive
15 | CC(C)O |  | inactive

Source: PubChem BioAssay (EPA / NIEHS)
